This is an account of results in PubChem BioAssay.

The structures appear in SMILES notation. “And” between values parts separate entries of the source, which are not always exact repeats. Identical values can stand only once. The source made the active and inactive calls. Unless noted, how the calls were made is not given here.

Test [1] is described as follows: liver-stage malaria parasite growth inhibition, primary screen, cell-based, HepG2, luciferase luminescence, HepG2 viability (AID 624349; in the data active means parasite load remaining mostly below about 12%, no sharp cut-off; inactive means mostly above about 10%;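 further: 100% = mean of DMSO negative control wells on the same plate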). The settings on record: P. berghei liver stage in HepG2, luciferase luminescence, concentration not given here; parasite load remaining: stronger effect = lower value; viability: measured here: HepG2 viability without parasites.
Test [2] can be described thus: sensitizers of A549 cells to miR-34 induction, primary screen, imaging, A549 dox-inducible miR-34, nuclei and caspase counts (AID 1347080;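 active means compounds whose cell count with miR-34 switched on is under 0.7 times the count with it off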). The settings on record: A549 miR-34 inducible, Hoechst nuclei count, 48 h.
A short description of test [3]: modifiers of HSF1 nuclear foci, imaging, Selleck Cancer Library (AID 1347162; in the data active means plate-normalised HSF1 focus index below about 0.46). The note with it: human cells, at 10 µM; SSMD: measured here: HSF1 foci SSMD mean; cell count: measured here: cell number; plate-normalised HSF1 focus index: stronger effect = lower value.
Test [4] is described as follows: survival rescue of mitochondrial mutant cells in low glucose, primary screen, MELAS cybrids, Rieske KO mouse fibroblasts, CellTiter-Glo (AID 1508586;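 active means mean z-score across replicates of 1.96 or higher in either the MELAS or the Rieske mutant cell line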;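 further: z relative to plate mean and SD of compound and empty wells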). (ATP-based viability assays read luminescence as a measure of living cells.)
Test [5] can be described thus: viability rescue of complex I mutant cybrids, primary screen, cell-based, galactose medium, ATP luminescence (AID 1645843;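 active means z-score of at least 1.8 in each of two replicates, scored against plate mean and spread of sample wells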;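 further: positive z means more ATP and so rescue of galactose-driven cybrid death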). The settings on record: complex I mutant cybrid cells, 72 h, stronger effect = higher value.
A short description of test [6]: hESC survival regulators, cell-based (AID 493140).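 Further: cells exposed to compounds for four days before counting.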 The settings on record: human embryonic stem cell survival screen; stronger effect = higher value.
Test [7] in a line: inhibitors of Cryptococcus chitosan production, flow cytometry, Cibacron Brilliant Red staining (AID 1347148).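 Further: compound exposure lasted three days at 37 degrees C.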 The settings on record: Cryptococcus neoformans chitosan, stronger effect = lower value; at 10 µM unless noted. A general note: Flow cytometry measures light scatter and fluorescence of single cells or particles in a stream.
Test [8] is described as follows: circadian clock period modulators, cell-based, LOPAC library, luminescence reporter (AID 2774).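 Further: values are relative to mean of DMSO wells on each plate.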 The note with it: circadian reporter cells, at 7 µM, actives lie on both sides.
Test [9] relates to Hepatitis C virus NS3 helicase. The test is described as follows: HCV NS3 helicase inhibitors, primary screen, biochemical, fluorescence polarization, LOPAC1280 library (AID 687035; in the data active means inhibition above about 37%). The note with it: Purified HCV NS3 helicase, Cy5-dT15 ssDNA binding fluorescence polarization; stronger effect = higher value; concentration not given here. On the technique in general: In fluorescence polarisation assays a small probe gives low polarisation when free and higher when bound to something large.

A short description of test [10]: Cy5 fluorescence quenching or enhancement artefacts, artefact control for HCV NS3 helicase inhibitor project, biochemical, LOPAC1280 (AID 687037). The note with it: Cy5-DNA-NS3h complex fluorescence interference counterscreen.
Test [11] is described as follows: phospholipid biosynthesis inhibitors in animal cells, primary screen, cell-based, LOPAC library, screen 4 (AID 1347384). The settings on record: phospholipid biosynthesis inhibition screen, at 10 µM.
In test [12] the target is Mitogen-activated protein kinase 7 (Homo sapiens) (UniProt Q13164). In words: ERK5 transactivation activators in reporter cells, primary screen, cell-based, HTS (AID 1508626;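 active means luciferase signal above three times the same-plate solvent-only control wells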;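 further: luciferase driven by Gal4-ERK5 fusion binding five Gal4 sites before minimal TATA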). The note with it: HeLa Gal4-ERK5 transactivation, 18 h, at 5 µM, stronger effect = higher value.
In test [13] the target is NAD(+) hydrolase SARM1 (Homo sapiens) (UniProt Q6SZW1). The test is described as follows: SARM1 TIR NADase inhibitors, cell lysate, NAD-Glo luminescence (AID 1508614;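 active means compound whose remaining NAD level is above about 45 nM, limit read from the data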). The settings on record: SAM-TIR HEK293T lysate NADase, at 1 µM, stronger effect = higher value.
Setting [14] is: stronger effect = lower value, cell number ratio, induced over uninduced.
Where [15] appears, read: measured here: relative caspase fold change +Dox/-Dox.
Where [16] appears, read: measured here: total cells with miR-34 induction, stronger effect = lower value.
Setting [17] is: measured here: total cells without miR-34 induction.

Sequence of NAD(+) hydrolase SARM1 (Homo sapiens) (Q6SZW1 whole entry, looked up): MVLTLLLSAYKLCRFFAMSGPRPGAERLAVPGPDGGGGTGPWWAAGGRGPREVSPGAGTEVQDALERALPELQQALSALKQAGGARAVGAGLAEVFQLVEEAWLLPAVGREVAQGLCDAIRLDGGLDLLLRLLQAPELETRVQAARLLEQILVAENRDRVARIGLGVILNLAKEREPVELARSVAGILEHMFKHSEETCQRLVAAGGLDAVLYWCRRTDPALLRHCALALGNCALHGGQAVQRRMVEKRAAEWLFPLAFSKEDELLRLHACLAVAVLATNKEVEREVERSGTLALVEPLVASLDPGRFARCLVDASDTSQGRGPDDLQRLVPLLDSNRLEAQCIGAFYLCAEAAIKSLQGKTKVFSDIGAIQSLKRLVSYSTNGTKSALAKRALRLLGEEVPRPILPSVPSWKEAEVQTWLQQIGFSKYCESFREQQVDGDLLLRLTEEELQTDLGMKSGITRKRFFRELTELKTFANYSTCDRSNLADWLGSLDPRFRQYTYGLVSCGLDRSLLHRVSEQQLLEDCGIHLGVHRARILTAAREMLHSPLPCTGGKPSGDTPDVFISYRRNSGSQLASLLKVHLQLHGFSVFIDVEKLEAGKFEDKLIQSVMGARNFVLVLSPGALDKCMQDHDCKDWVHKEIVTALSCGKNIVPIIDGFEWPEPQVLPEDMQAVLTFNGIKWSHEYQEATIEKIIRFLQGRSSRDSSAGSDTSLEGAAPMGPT
Sequence of Mitogen-activated protein kinase 7 (Homo sapiens) (Q13164 whole entry, looked up, the tested form may be a part): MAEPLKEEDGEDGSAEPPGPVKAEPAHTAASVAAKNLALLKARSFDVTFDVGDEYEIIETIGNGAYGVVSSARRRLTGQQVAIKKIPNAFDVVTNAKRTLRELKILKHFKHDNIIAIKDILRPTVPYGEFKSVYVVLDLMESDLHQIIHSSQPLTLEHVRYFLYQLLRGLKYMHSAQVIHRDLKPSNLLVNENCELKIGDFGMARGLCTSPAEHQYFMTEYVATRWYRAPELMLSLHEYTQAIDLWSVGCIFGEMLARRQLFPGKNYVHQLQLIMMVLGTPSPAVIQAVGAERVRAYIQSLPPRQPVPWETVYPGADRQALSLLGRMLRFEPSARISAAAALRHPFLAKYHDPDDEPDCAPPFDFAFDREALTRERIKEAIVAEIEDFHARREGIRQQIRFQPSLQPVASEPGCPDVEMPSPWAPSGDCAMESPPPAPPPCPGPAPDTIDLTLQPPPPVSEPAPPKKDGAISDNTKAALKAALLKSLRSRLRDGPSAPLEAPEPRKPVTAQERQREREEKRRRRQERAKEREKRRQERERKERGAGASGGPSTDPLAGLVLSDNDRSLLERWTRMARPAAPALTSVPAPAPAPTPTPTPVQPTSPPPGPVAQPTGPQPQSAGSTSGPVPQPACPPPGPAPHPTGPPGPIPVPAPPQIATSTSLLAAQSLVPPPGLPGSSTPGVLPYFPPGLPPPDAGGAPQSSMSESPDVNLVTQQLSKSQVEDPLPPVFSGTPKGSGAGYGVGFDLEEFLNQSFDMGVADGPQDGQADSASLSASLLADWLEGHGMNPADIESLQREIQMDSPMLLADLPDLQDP

Usually viability stands for a read-out of living cells in per cent, often relative to untreated cells. Take `N[C@@H]1CCCC[C@H]1N.O=C(O)C(=O)O.[Pt]`: in test [1], the parasite load remaining is 182% (inactive). For the same compound, the viability in [1] stood at 134%. Further, the figures for the fold change in test [2] (setting [14]) and in test [2] (setting [15]) were 0.972 (inactive) and 1.18, respectively. Besides, the results for the cell count in test [2] (setting [16]), in [2] (setting [17]) and in test [3] were 4570, 4710 and 7520, respectively. The same compound had an SSMD in test [3] of 1.36. In test [3], the plate-normalised HSF1 focus index was 1.09 (inactive). Besides, the z-score in test [4] (MELAS cybrid survival, CellTiter-Glo 48 h, stronger effect = higher value) was 0.335 (inactive); in [4] (Rieske KO mouse fibroblast survival, CellTiter-Glo 72 h) it was -0.474; in [5], 1.01 (inactive).

For the compound `CC1=C(/C=C/C(C)=C\C=C\C(C)=C\C(=O)O)C(C)(C)CCC1`, the survival in test [6] is 82.2 (inactive). For the same compound, the figures for the fold change in test [2] (setting [14]) and in [2] (setting [15]) were 0.906 (inactive) and 1.46, respectively. Besides, the cell count stood at 5680 in test [2] (setting [16]) and 6260 in test [2] (setting [17]). Also, the fold fluorescence in [7] was 4.39 (inactive).

Consider `CCCC(=O)O`, for which the fold change in test [2] (setting [14]) is 0.924 (inactive); in [2] (setting [15]), 0.39. In addition, the cell count in test [2] (setting [16]) was determined as 4770; in test [2] (setting [17]) it was 5160; in test [3], 7190. Moreover, the SSMD in test [3] is 1.8. Further, in [3], the plate-normalised HSF1 focus index was 1.11 (inactive).

Usually inhibition stands for the change of the read-out against control, counted positive when it falls. On to `CCCCS(=N)(=O)CC[C@H](N)C(=O)O` (some centres not stated), for which, in [8], the period change is -0.045 h (inactive). In addition, the inhibition in test [9] is -2% (inactive). Further, the fluorescence ratio (interference) in [10] is 1 (inactive). For the same compound, the fold change in [2] (setting [14]) was 0.972 (inactive); in test [2] (setting [15]) it was 2.07. The results for the cell count in [2] (setting [16]) and in test [2] (setting [17]) were 9810 and 10100, respectively. Besides, in test [11], the compound was classed as inactive. Moreover, in test [12], the luciferase signal is 48 AU (inactive). In test [5], the z-score is -0.84 (inactive).

For the compound `CO[C@H]1O[C@@H]2O[C@]3(C)CC[C@@H]4[C@@H](C)CC[C@H]([C@H]1C)[C@]24OO3`, the fold change in test [2] (setting [14]) is 0.984 (inactive); in test [2] (setting [15]) it was 1.93. Besides, the results for the cell count in test [2] (setting [16]) and in test [2] (setting [17]) were 9680 and 9830, respectively. Besides, in test [11], the result was inactive. Also, the z-score in [5] was -0.71 (inactive).

On to `Nc1nc2ccc(Cl)cc2n2c(-c3ccccc3)nnc12`, for which the fold change in test [2] (setting [14]) was 1.08 (inactive); in test [2] (setting [15]), 0.972. The values for the cell count in [2] (setting [16]) and in [2] (setting [17]) were 11200 and 10300, respectively. The outcome in test [11] was inactive. Besides, the z-score in test [5] is 1.13 (inactive).

As for `NC(N)=NCCNS(=O)(=O)c1cccc2cnccc12`, the survival in [6] is 124 (inactive). Besides, the parasite load remaining in test [1] was 46.9% (inactive). In [1], the viability was determined as 111%. In addition, the fold change in [2] (setting [14]) is 0.914 (inactive); in test [2] (setting [15]), 0.868. In addition, the cell count stood at 2220 in [2] (setting [16]) and 2430 in test [2] (setting [17]). The fold fluorescence in test [7] was 3.91 [at 170.4 µM] (inactive).

As for `CCCCN(CC)c1nc(C)nc2c1c(C)cn2-c1c(C)cc(C)cc1C`, the results for the fold change in test [2] (setting [14]) and in test [2] (setting [15]) were 1.08 (inactive) and 0.964, respectively. Also, the cell count came out at 6200 in [2] (setting [16]) and 5770 in test [2] (setting [17]). The compound was called inactive in test [11]. Besides, the z-score in test [5] was -1.29 (inactive).

Consider `CCCCC/C=C\C[C@H](O)/C=C/C=C\C/C=C\CCCC(=O)O`, for which, in test [6], the survival is 93.5 (inactive). The figures for the fold change in [2] (setting [14]) and in [2] (setting [15]) were 0.969 (inactive) and 1.13, respectively. The values for the cell count in [2] (setting [16]) and in test [2] (setting [17]) were 5180 and 5340, respectively. In addition, the fold fluorescence in test [7] was 4.99 [at 1 µM] (inactive) and 5.6 [at 1 µM] (inactive).

As for `Cc1oc(S(=O)(=O)N2CCCCC2)cc1NC(=O)Nc1ccccc1`, the fold change in test [2] (setting [14]) was 0.9 (inactive); in test [2] (setting [15]) it was 1.24. In addition, the cell count in test [2] (setting [16]) stood at 5590; in [2] (setting [17]), 6210; in test [3] it was 6950. The compound further displayed an SSMD in test [3] of 2.84. For the same compound, the plate-normalised HSF1 focus index in test [3] was 1.17 (inactive).

Take `N#C/C(=C\c1cc(Cl)cc(Cl)c1)c1cccnc1`: the survival in test [6] was 87.3 (inactive). The results for the fold change in test [2] (setting [14]) and in test [2] (setting [15]) were 1.04 (inactive) and 0.973, respectively. Moreover, the results for the cell count in test [2] (setting [16]) and in [2] (setting [17]) were 1950 and 1890, respectively. The fold fluorescence in [7] is 4 [at 181.7 µM] (inactive).

For `Nc1ncnc2c1c(-c1ccc(Oc3ccccc3)cc1)cn2C1CCCC1`, the period change in [8] was 0.07 h (inactive). Further, in test [1], the parasite load remaining is 28.7% (inactive) and the viability stood at 78.8%. Also, the inhibition in test [9] is 2% (inactive). In test [10], the fluorescence ratio (interference) is 1 (inactive). Moreover, the fold change in test [2] (setting [14]) is 1.28 (inactive). In [2] (setting [15]), the fold change worked out at 0.999. The cell count in test [2] (setting [16]) turned out to be 4440. The cell count in test [2] (setting [17]) is 3470. For the same compound, in [3], the SSMD is -0.154, the cell count came to 6750 and the plate-normalised HSF1 focus index is 0.99 (inactive). In test [11], the compound was classed as inactive. Besides, in test [5], the z-score was -1.02 (inactive).

As for `Cc1nc2n(c(=O)c1CCN1CCC(c3noc4cc(F)ccc34)CC1)CCCC2O` (configuration not stated), in test [9], the inhibition is -4% (inactive). In addition, the fluorescence ratio (interference) in test [10] is 1 (inactive). For the same compound, the fold change was 1.04 (inactive) in test [2] (setting [14]) and 0.907 in test [2] (setting [15]). The cell count in [2] (setting [16]) was 9980; in test [2] (setting [17]) it was 9570. Moreover, in [11], the result was inactive. For the same compound, in test [13], the remaining NAD is 10 nM (inactive). Further, the z-score in test [5] was -0.155 (inactive).

As to `COc1ccc(/C=C/c2nc(NCCCN(C)C)c3ccccc3n2)cc1`, the results for the fold change in [2] (setting [14]) and in test [2] (setting [15]) were 1.02 (inactive) and 1.21, respectively. Besides, the cell count turned out to be 1330 in test [2] (setting [16]) and 1300 in [2] (setting [17]). For the same compound, the compound was classed as inactive in test [11]. Also, the z-score in test [5] is -1.21 (inactive).

Turning to `CCCCC/C=C\C/C=C\C/C=C\C=C\C(=O)CCCC(=O)O`, the survival in test [6] was 84.8 (inactive). In addition, the figures for the fold change in test [2] (setting [14]) and in test [2] (setting [15]) were 0.886 (inactive) and 1.22, respectively. Also, the cell count came to 5820 in test [2] (setting [16]) and 6560 in test [2] (setting [17]). Moreover, the fold fluorescence in test [7] was 3.82 [at 1 µM] (inactive).

For the compound `CCCCC/C=C\CC1OC1CCCCCCCC(=O)O` (configuration not stated), the survival in test [6] is 79.6 (inactive). Besides, the fold change in [2] (setting [14]) is 0.903 (inactive); in [2] (setting [15]) it was 1.25. For the same compound, the cell count in test [2] (setting [16]) was 5290; in test [2] (setting [17]), 5850. Besides, the fold fluorescence in test [7] was 2.8 [at 1 µM] (inactive).

`COC(=O)[C@@H](N)CSC/C=C(\C)CC/C=C(\C)CCC=C(C)C`: the survival in [6] was 74.2 (inactive). Moreover, the fold change in test [2] (setting [14]) was 0.927 (inactive); in test [2] (setting [15]), 1.37. Moreover, the cell count in test [2] (setting [16]) was determined as 6060; in [2] (setting [17]), 6540. The fold fluorescence in test [7] is 4.53 (inactive).

As to `CN(C)CC(O)Cn1c2ccc(Br)cc2c2cc(Br)ccc21` (configuration not stated), the fold change in test [2] (setting [14]) is 0.735 (inactive); in [2] (setting [15]), 1.58. In addition, the values for the cell count in [2] (setting [16]) and in test [2] (setting [17]) were 200 and 272, respectively. The outcome in test [11] was inactive.
